# Sampled rows, rich in hits. Any-hit rate of the full collection: about 1.2%.
# gsp agonist – agonists of gsp mutant (McCune-Albright syndrome); actives 0.13% (n = 340,000); Potency, µM (highest dose often 76.9 µM), for the others: top-dose activation (cAMP increase), hits mostly activators; gsp mutant cells, cAMP HTRF, 30 min; active = well fitted activation curve with a large enough effect; inconclusive = small, poorly fitted or top-dose-only effect, or another doubt; inactive = no such curve, though single readings can be large or run the other way; cell line not stated here;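 note: phosphodiesterase inhibitor Ro 20-1724 added with compounds to block cAMP breakdown; potency is the fitted concentration of half-maximal effect; nearly all actives have a fitted effect of over 60% in size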
#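 Cells in DMEM/10% FBS with G418 were pretreated with compounds in DMSO plus […] (300 uM stock) for 30 min at 37C. cAMP was measured by HTRF (cAMP-d2 plus anti-cAMP antibody-K) after 30 min at room temperature.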
# RXFP1 agonist – RXFP1 (human) receptor agonism. AID 2676. Q9HBX9. actives 0.3% (n = 370,000). Potency, µM (titrated, usually from 57.5 µM), without a hit: at the highest dose activation, hits mostly activators. HEK293T-RXFP1 cAMP TR-FRET, 30 min; response scale: percent of porcine relaxin response, buffer zero; active = well fitted activation curve with a large enough effect; inconclusive = small, poorly fitted or top-dose-only effect; note: potency is the fitted concentration of half-maximal effect; % is set by controls: 0 for no effect and ±100 for the full control effect; nearly all actives have a fitted effect of over 60% in size
# Target sequence (Q9HBX9 whole entry, looked up): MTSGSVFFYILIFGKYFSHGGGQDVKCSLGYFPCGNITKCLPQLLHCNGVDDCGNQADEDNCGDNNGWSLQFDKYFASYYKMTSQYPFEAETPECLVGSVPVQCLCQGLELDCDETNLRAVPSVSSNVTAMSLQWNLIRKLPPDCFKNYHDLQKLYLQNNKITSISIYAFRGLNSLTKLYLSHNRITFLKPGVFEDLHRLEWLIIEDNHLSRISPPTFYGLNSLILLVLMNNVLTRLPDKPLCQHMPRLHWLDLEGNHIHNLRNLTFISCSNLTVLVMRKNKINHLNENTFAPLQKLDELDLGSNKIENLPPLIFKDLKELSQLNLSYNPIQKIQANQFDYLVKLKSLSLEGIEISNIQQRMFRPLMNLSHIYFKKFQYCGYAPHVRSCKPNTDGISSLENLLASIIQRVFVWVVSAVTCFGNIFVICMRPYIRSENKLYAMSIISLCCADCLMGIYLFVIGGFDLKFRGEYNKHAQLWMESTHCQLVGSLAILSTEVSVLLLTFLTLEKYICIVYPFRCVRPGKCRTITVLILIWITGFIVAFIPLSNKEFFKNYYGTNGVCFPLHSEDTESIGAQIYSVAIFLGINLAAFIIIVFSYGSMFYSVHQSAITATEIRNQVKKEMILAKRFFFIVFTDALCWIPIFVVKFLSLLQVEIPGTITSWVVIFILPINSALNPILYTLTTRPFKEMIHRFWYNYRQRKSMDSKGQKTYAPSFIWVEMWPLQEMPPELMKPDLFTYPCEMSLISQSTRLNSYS
#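 Agonist response is measured as cAMP accumulation in an RXFP1-transfected HEK293T line under PDE4 inhibition. Values are scaled between buffer-only and 29 nM porcine relaxin, and EC50s come from standard Hill equation fits.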
# RXFP1 antagonist – antagonists of human relaxin receptor RXFP1; Q9HBX9; HEK293-RXFP1, relaxin-stimulated cAMP HTRF, 30 min; stronger effect = lower value; activity change, negative = inhibition, % at 57.5 µM; actives 0.59% (n = 350,000);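 active = activity change of -60% or lower, but not beyond a set lower limit; inconclusive = change between -60% and -40%, or beyond the set limit; inactive = change above -40%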; note: % is set by controls: 0 for no effect and ±100 for the full control effect
# gsp antag – gsp mutant antagonism | actives 0.4% (n = 340,000) | gsp-mutant cells, cAMP HTRF, 30 min | AID 624288 | Potency, µM (doses to about 76.9 µM), for the others: at the top dose activity change, negative = inhibition, hits mostly inhibitors; calls by dose curve; cell line not stated here;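 note: intracellular cAMP measured with PDE inhibitor Ro 20-1724 present during compound exposure; potency is the fitted concentration of half-maximal effect; % is set by controls: 0 for no effect and ±100 for the full control effect; nearly all actives have a fitted effect of over 65% in size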
#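 Cells in G418 medium, seeded 16-24 h, 37C; buffer exchange to DPBS + 1 mM CaCl2, 0.5 mM MgCl2, 0.05% BSA; cpds in DMSO + […] (300 uM stock), 30 min 37C; HTRF cAMP detection.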
# pAkt inh – blocks phosphorylation of Akt. Neuro2A IGF-stimulated pAkt S473 HTRF, 20 min; stronger effect = lower value. activity change, % for hits at 50 µM. actives 0.32% (n = 360,000). AID 651550; in the data active = activity change below about -80%; inconclusive = mostly about -51% to -80%; note: % is set by controls: 0 for no effect and ±100 for the full control effect
#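 Neuro2A cells in DMEM with 0.5% FBS, overnight at 37 deg C, given compound at single 50 µM final, then IGF (6 nM final) for 20 min at 37 deg C. Lysed; phospho-Akt Ser473 by HTRF after 24 h, 665/615 ratio.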
# * = called active by the depositor; i = inactive; ? = inconclusive; · = no result shown; [ ] = dose if it differs, or a comment.
SMILES,gsp agonist,RXFP1 agonist,RXFP1 antagonist,gsp antag,pAkt inh
Cc1ccc(S(=O)(=O)N2CCN(C(=O)CNC(=O)c3sc4ccccc4c3Cl)CC2)cc1,11µM*,8%,-14,-33%,i
O=S(=O)(NCC(c1cccs1)S(=O)(=O)c1ccccc1)c1ccc(F)cc1 (configuration not stated),·,1%,5,·,·
N#Cc1c(-c2ccc(Cl)cc2)cc(-c2cccs2)nc1SCC(=O)O,?,4%,-23,10µM*,i
Cc1nc2ncnn2c(N2CCN(C(c3ccccc3)c3ccccc3)CC2)c1C,1%,0%,-116*,-36%,i
CC(C)(C)C(=O)NC(=S)NNC(=O)c1sc2ccccc2c1Cl,-56%,-2%,?,50µM*,i
Cc1ccc(NC(=O)c2ccc3c(c2)C(=O)N(CC2CCCO2)C3=O)cc1C (configuration not stated),-17%,0%,-36,-25%,i
CC(=O)c1ccc(N2CCN(C(=O)c3n[nH]c4ccccc34)CC2)cc1,-8%[15.4 µM],2%,-7,11µM*,i
Cc1ccc(C(=O)NCCc2ccc(S(N)(=O)=O)cc2)cc1-n1cnc2cccnc21,·,5%,-2,·,·
Cc1cc(C)cc(-n2cnc3cc(C(=O)NCCc4ccccc4)ccc32)c1,·,1%,3,·,·
CCOc1ccccc1NC(=O)N1CCN(S(=O)(=O)c2ccc3c(ccn3C)c2)CC1,·,9%,·,·,·
COc1ccc(/C=N/NC(=O)c2cccnc2)cc1COc1ccc([N+](=O)[O-])cc1,13%[15.4 µM],1%,-85*,-11%,i
Cc1oc2cc(Br)c(O)c(Br)c2c1-c1ccccc1,9%[15.4 µM],0%,-101*,-13%,i
CN(C)c1ccc(NC(=O)C2(c3cccs3)CCOCC2)cc1,·,-4%,-7,·,·
CC(C)Cn1c(N)c(C(=O)COC(=O)[C@@H]2CCCN2C(=O)c2cccs2)c(=O)n(C)c1=O,13µM*,1%,12,-7%,i
COc1ccc(/C=C/C(=O)Nc2ccc(C)c(S(=O)(=O)N3CCOCC3)c2)cc1,·,·,·,32µM*,i
Cc1nc(SC(C)C(=O)NCC2CCCO2)c2cc(-c3ccccc3)sc2n1 (configuration not stated),-5%[15.4 µM],1%,-69*,-30%,i
CC1(C)CC(=O)c2cc(-c3nc(-c4ccc(Cl)cc4)cs3)c(=O)n(-c3cccc(F)c3)c2C1,·,-3%,3,·,·
COc1ccc2cc(C=O)ccc2c1,·,·,-28,·,·
O=C1C=CC(=O)c2c(O)c(N3CCN(CCO)CC3)c(Cl)c(O)c21,28%,·,?,?,i
CCCN1CCCc2cc(CN(CCCN3CCOCC3)C(=O)Nc3ccc(Cl)c(Cl)c3)ccc21,·,4%,-14,·,·
CCCCCCOc1ccc(C2C(=O)N(C3CCCCC3)CC(=O)N2C2CCCCC2)cc1 (configuration not stated),·,-1%,-18,·,·
C=CC[N+]1([C@H]2C[C@H]3[C@@H]4CC[C@H]5C[C@H](OC(C)=O)[C@@H](N6CCCCC6)C[C@]5(C)[C@H]4CC[C@]3(C)[C@H]2OC(=O)CC)CCCCC1,·,·,-4,·,·
COc1ccc(C(=O)CSc2nnc(Cn3cnc4ccccc43)o2)cc1,-13%,4%,1,40µM*,i
CCCCc1nn2c(=O)cc(COC(=O)c3cccs3)nc2s1,·,1%,·,·,·
Cc1ccc(S(=O)(=O)c2nc(-c3ccco3)oc2N2CCC(C)CC2)cc1,-5%[15.4 µM],-4%,-63*,-5%,i
COc1ccccc1N1CCN(c2nc3ccccc3nc2C(C#N)C(=O)OC(C)C)CC1 (configuration not stated),-40%,2%,-12,-12%,-97%*
O=C(Nc1ccc2c(c1)CCC2)c1ccc(Br)o1,6%,0%,-5,-6%,-114%*
O=C(NC(=S)Nc1cnc2ccccc2c1)c1ccccc1,?,2%,5,-20%,i
O=c1ccc(=O)n(-c2ccccc2)[nH]1,-18%[15.4 µM],2%,0,1%,i

# Source: PubChem BioAssay (National Center for Advancing Translational Sciences (NCATS))
